Data reported in PubChem BioAssay (NCI).
The panel holds about 79,000 compounds, 15% with a hit somewhere; the sample as a whole holds those more often. Active and inactive are the calls of the source. Cut-off read from the data, not from the text of the source: active = growth inhibition above about 70%; inactive = the rest.

assay: NCI Yeast Anticancer Drug Screen. Data for the rad50 strain (AID 155);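 note: 0% = growth of vehicle-only cultures of the same strain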; settings: S. cerevisiae rad50 strain growth inhibition; at 50.0 µM; stronger effect = higher value
Summary of the method: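 Readout: growth inhibition relative to vehicle-treated cultures. Compound exposure was carried out in a genetically defined yeast strain deficient in DNA damage repair.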

Compound | growth inhibition
Cc1ccc(NC(=O)/C=C/c2ccccc2)cc1Cl | 2% (inactive)
COC(CCCl)c1ccc(C)cc1 (configuration not stated) | -9.4% (inactive)
CC1CCCN2C(=O)CN(Cc3ccccc3)CC(=O)N12 (configuration not stated) | 9.85% (inactive)
Cn1c(COc2ccc(/C=N\N3CCN(/N=C\c4ccc(OCc5c[n+]6ccccc6n5C)cc4)CC3)cc2)c[n+]2ccccc12 | -15.8% (inactive)
CC(=O)N1Cc2c(N)ncnc2C1C (configuration not stated) | -10.9% (inactive)
C(#CCN1CCOCC1)CCCN1CCOCC1 | 1.2% (inactive)
COC(=O)c1nc(=S)[nH]c(C(=O)OC)c1C(=O)c1ccc(OC)cc1 | -31.9% (inactive)
CC1OS(=O)OC1C (configuration not stated) | -20.9% (inactive)
O=C(NCCCl)c1ccc(F)cc1 | -21.2% (inactive)
CC(C)N(C(=O)C12CC3CC(CC(C3)C1)C2)C(C)C | 24.9% (inactive)
O=S(=O)(O)CCCC1S(=O)(=O)OCCOS1(=O)=O | -55.1% (inactive)
C[N+]([O-])(C/C=C/c1ccccc1)c1ccccc1 (configuration not stated) | -3.25% (inactive)
CN(C)c1ccc(/C=C(\C#N)c2cccc(Br)c2)cc1 | -2.45% (inactive)
CC(C)CC(Br)C(=O)NCC(=O)NCC(=O)O (configuration not stated) | 32.3% (inactive)
CC(C)(C)c1cc2c3c(c1)C(C(F)(F)F)(C(F)(F)F)OS3(=O)(O)OC2(C(F)(F)F)C(F)(F)F | 22.5% (inactive)
CC(C)(C)OC(=O)C1C(=O)CC(c2ccccc2)C1c1ccccc1 (configuration not stated) | -3.05% (inactive)
COc1ccc(OC)c(NC(=O)Nc2ccc(I)cc2)c1 | 46.8% (inactive)
